Six molecules from PubChem BioAssay can be followed below.

Active and inactive are the calls of the source.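 How the source made its calls, unless noted: active means compound raises insulin release from rat beta cells at 5 mM glucose, no numeric limit stated; inactive means the rest.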

The nature of experiment [1]: Wnt pathway potentiators raising nuclear beta-catenin – imaging, WNT3A-conditioned medium, mouse C2C12, NPC library, primary screen (AID 1117326; in the data active means nuclear beta-catenin stimulation mostly above about 4.2%, no sharp cut-off; inactive means mostly below about 10%). As to conditions: stronger effect = higher value.
Experiment [2] is described as follows: stimulators of insulin release from INS-1E, primary screen, cell-based, 5 mM glucose, NPC library (AID 1117329). As to conditions: rat INS-1E insulin secretion, at 10 µM, stronger effect = higher value.
Experiment [3] in a line: growth inhibition of GSK3B-pretreated HCT116 cells – cell-based, CellTiter-Glo, 0.2 to 20 µM (AID 1117336;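 active means compounds lowering colon cancer cell viability after pretreatment blocking the GSK3B kinase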). As to conditions: HCT116 viability after GSK3B inhibitor, at 20 µM, stronger effect = higher value. In general terms: ATP-based viability assays read luminescence as a measure of living cells.
Experiment [4] is described as follows: inhibition of endothelial tube formation, primary screen, imaging, VEGF stimulated, CD31 staining, tube area, NPC library (AID 1117340;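 active means compound that reduces growth-factor-driven endothelial tube area in a mixed cell culture, no cutoff stated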). As to conditions: VEGF-stimulated ADSC/ECFC co-culture, at 10 µM, stronger effect = higher value.
Experiment [5] can be described thus: GLP1 release stimulators, primary, NCI-H716, NPC library (AID 1117341;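 active means compound raises GLP1 secretion from the human gut endocrine cells, with no numeric limit stated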). As to conditions: NCI-H716 cells, at 10 µM, stronger effect = higher value.
Experiment [6] can be described thus: HCT116 colon cancer cell growth inhibition, primary screen, CellTiter-Glo luminescence, NPC library (AID 1117342;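 active means compounds that lower survival of HCT116 colon cancer cells in the luminescence readout, no numeric limit stated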). As to conditions: at 20 µM (top of the series).
The nature of experiment [7]: reduced SW480 viability measured with CellTiter-Glo, NPC library, primary (AID 1117343;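 active means compounds that lower viability of the colon cancer cells in the luminescence readout, with no numeric limit stated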). As to conditions: CellTiter-Glo luminescence; at 20 µM (top of the series).
A short description of experiment [8]: NPC library primary testing for decreased DLD-1 cell viability via CellTiter-Glo (AID 1117346;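 active means compounds that lower survival of DLD-1 colon cancer cells in the luminescence readout, no cutoff given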). Conditions: DLD-1 viability, CellTiter-Glo luminescence; at 20 µM (top of the series).
The nature of experiment [9]: viability loss with induced miR-34 in A549 – imaging, A549 dox-inducible miR-34, nuclei and caspase counts, primary screen (AID 1347080;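 active means compounds whose cell count with miR-34 switched on is under 0.7 times the count with it off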). Conditions: A549 miR-34 inducible, Hoechst nuclei count, 48 h.
Experiment [10] can be described thus: MELAS cybrid and Rieske KO viability enhancers – cell-based, MELAS cybrids, Rieske KO mouse fibroblasts, CellTiter-Glo, primary screen (AID 1508586;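 active means mean z-score across replicates of 1.96 or higher in either the MELAS or the Rieske mutant cell line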;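 further: z relative to plate mean and SD of compound and empty wells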). As to conditions: low glucose.
Experiment [11] is described as follows: compounds altering viability of human ES cells (AID 493140; call rule not given here;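 further: cells exposed to compounds for four days before counting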). As to conditions: human embryonic stem cell survival screen; stronger effect = higher value.
Experiment [12] can be described thus: P. berghei load reduction in hepatocytes – cell-based, HepG2, luciferase luminescence, HepG2 viability, primary screen (AID 624349; in the data active means parasite load remaining mostly below about 12%, no sharp cut-off; inactive means mostly above about 10%;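 further: 100% = mean of DMSO negative control wells on the same plate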). Conditions: P. berghei liver stage in HepG2, luciferase luminescence, concentration not given here; parasite load remaining: stronger effect = lower value; viability: measured here: HepG2 viability without parasites.
Experiment [13] concerns the target NAD(+) hydrolase SARM1 (Homo sapiens) (UniProt Q6SZW1). Briefly: blocking NAD cleavage by SARM1 SAM-TIR – cell lysate, NAD-Glo luminescence (AID 1508614;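 active means compound whose remaining NAD level is above about 45 nM, limit read from the data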). As to conditions: SAM-TIR HEK293T lysate NADase, at 1 µM, stronger effect = higher value.
The mark [14] stands for this setting: stronger effect = lower value, cell number ratio, induced over uninduced.
Setting [15] is: measured here: relative caspase fold change +Dox/-Dox.
[16] abbreviates: measured here: total cells with miR-34 induction, stronger effect = lower value.
Where [17] appears, read: measured here: total cells without miR-34 induction.
Setting [18] is: MELAS cybrid survival, CellTiter-Glo 48 h, stronger effect = higher value.
Setting [19] is: Rieske KO mouse fibroblast survival, CellTiter-Glo 72 h.

Chain of NAD(+) hydrolase SARM1 (Homo sapiens) (Q6SZW1 whole entry, looked up): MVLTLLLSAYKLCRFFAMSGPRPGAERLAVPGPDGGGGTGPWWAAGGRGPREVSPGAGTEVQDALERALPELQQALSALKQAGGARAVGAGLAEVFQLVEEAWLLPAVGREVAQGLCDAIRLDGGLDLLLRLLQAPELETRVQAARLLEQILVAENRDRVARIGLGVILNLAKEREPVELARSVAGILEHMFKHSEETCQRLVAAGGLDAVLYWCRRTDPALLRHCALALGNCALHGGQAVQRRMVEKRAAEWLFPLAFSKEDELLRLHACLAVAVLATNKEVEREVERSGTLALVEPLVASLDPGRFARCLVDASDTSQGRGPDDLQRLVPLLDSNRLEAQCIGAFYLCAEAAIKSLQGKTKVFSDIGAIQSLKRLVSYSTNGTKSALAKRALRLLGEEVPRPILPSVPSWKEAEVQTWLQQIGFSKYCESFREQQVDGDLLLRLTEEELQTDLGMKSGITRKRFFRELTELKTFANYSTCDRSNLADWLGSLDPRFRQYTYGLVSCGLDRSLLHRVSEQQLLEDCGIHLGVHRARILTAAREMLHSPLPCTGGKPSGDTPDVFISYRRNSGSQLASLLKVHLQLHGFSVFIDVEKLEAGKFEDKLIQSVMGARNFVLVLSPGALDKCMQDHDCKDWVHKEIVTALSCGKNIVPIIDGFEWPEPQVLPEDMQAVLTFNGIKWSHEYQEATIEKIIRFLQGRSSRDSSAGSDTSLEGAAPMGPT

With `CN(C)CCc1ccc(O)cc1`, the nuclear beta-catenin stimulation is -0.3% (inactive) in [1] (at 10 µM) and 1.5% in experiment [1] (stimulation, at 2 µM). Moreover, the insulin secretion stimulation in experiment [2] is -0.4% (inactive). The viability decrease in [3] was 1.5% (inactive). For the same molecule, the tube area decrease in [4] was 4.1% (inactive). Also, the GLP1 secretion stimulation in experiment [5] is 1.1% (inactive). The inhibition of viability in experiment [6] is 4.7% (inactive). Besides, the viability decrease (inhibition) in experiment [7] was 1.9% (inactive); in [8], -0.4% (inactive). The fold change in [9] (setting [14]) is 0.908 (inactive); in [9] (setting [15]), 0.849. Also, the cell count in experiment [9] (setting [16]) is 9070; in experiment [9] (setting [17]) it was 9990. The z-score in experiment [10] (setting [18]) is -0.277 (inactive); in experiment [10] (setting [19]), 0.765.

In the case of `CC1(C)[C@H](C=C(Cl)Cl)[C@@H]1C(=O)OCc1c(F)c(F)cc(F)c1F`, the nuclear beta-catenin stimulation was -2.8% (inactive) in experiment [1] (at 10 µM) and -1.8% in experiment [1] (stimulation, at 2 µM). Also, in [2], the insulin secretion stimulation was 0.45% (inactive). Besides, in experiment [5], the GLP1 secretion stimulation is -5.4% (inactive).

Regarding `CCNCC(O)c1cccc(O)c1` (configuration not stated), the survival in [11] was 9.33 (inactive). For the same molecule, in experiment [12], the parasite load remaining was 95% (inactive). This molecule also registered a viability in experiment [12] of 69.4%. Besides, the nuclear beta-catenin stimulation in [1] (at 10 µM) is -1.1% (inactive); in experiment [1] (stimulation, at 2 µM), 2.2%. Moreover, the insulin secretion stimulation in experiment [2] is 0.6% (inactive). Moreover, the viability decrease in experiment [3] was -11.3% (inactive). In addition, the tube area decrease in experiment [4] is 0.2% (inactive). For the same molecule, the GLP1 secretion stimulation in experiment [5] is -2.7% (inactive). Moreover, the inhibition of viability in [6] was 1.7% (inactive). In addition, the viability decrease (inhibition) in [7] was 15.1% (inactive); in experiment [8] it was -2.7% (inactive). The fold change in experiment [9] (setting [14]) is 0.936 (inactive); in experiment [9] (setting [15]), 0.593. Besides, the results for the cell count in [9] (setting [16]) and in experiment [9] (setting [17]) were 9690 and 10400, respectively. In addition, the z-score in experiment [10] (setting [18]) was 0.575 (inactive); in experiment [10] (setting [19]) it was 0.102.

For `C=C1CC[C@@]2(O)[C@H]3Cc4ccc(O)c5c4[C@@]2(CCN3CC2CC2)[C@H]1O5`, the nuclear beta-catenin stimulation in experiment [1] (at 10 µM) was 0.5% (inactive); in experiment [1] (stimulation, at 2 µM), 2.1%. Further, the insulin secretion stimulation in experiment [2] is 1.2% (inactive). In addition, in experiment [3], the viability decrease is -11.9% (inactive). The tube area decrease in experiment [4] was 5.1% (inactive). The GLP1 secretion stimulation in experiment [5] is 2.6% (inactive). The inhibition of viability in [6] is 20.1% (inactive). Also, the viability decrease (inhibition) in experiment [7] was 7.8% (inactive); in [8], 6.2% (inactive). The z-score in experiment [10] (setting [18]) is 0.147 (inactive); in experiment [10] (setting [19]) it was -0.2.

Turning to `CC(C)(O)C(Cl)(Cl)Cl`, the nuclear beta-catenin stimulation in experiment [1] (at 10 µM) was -0.2% (inactive); in experiment [1] (stimulation, at 2 µM), 0.8%. Besides, the insulin secretion stimulation in [2] is -2.2% (inactive). Moreover, the viability decrease in [3] is -5.6% (inactive). The tube area decrease in experiment [4] was 1.4% (inactive). For the same molecule, in [5], the GLP1 secretion stimulation was 1.1% (inactive). Moreover, the inhibition of viability in [6] is 4.4% (inactive). Further, the viability decrease (inhibition) in experiment [7] is 14% (inactive); in experiment [8], 6.7% (inactive). Further, the fold change in experiment [9] (stronger effect = lower value) was 0.973 (inactive); in experiment [9] (setting [15]) it was 0.817. The cell count came out at 7820 in experiment [9] (setting [16]) and 8030 in experiment [9] (setting [17]). Besides, the remaining NAD in experiment [13] is 10 nM (inactive).

With `NCCC[C@H](N)C(=O)O`, the nuclear beta-catenin stimulation in experiment [1] (at 10 µM) is 1.2% (inactive); in experiment [1] (stimulation, at 2 µM) it was 1.6%. Further, the insulin secretion stimulation in experiment [2] was -2.2% (inactive). In [3], the viability decrease was -5.15% (inactive). In experiment [4], the tube area decrease is -2.1% (inactive). For the same molecule, in experiment [5], the GLP1 secretion stimulation was 1.4% (inactive). Further, the inhibition of viability in [6] was -35.4% (inactive). Further, the values for the viability decrease (inhibition) in [7] and in experiment [8] were 98.1% (active) and 0.35% (inactive), respectively. For the same molecule, the remaining NAD in [13] is 10 nM (inactive).

What is called viability is the share of living cells, or the viability signal relative to a control.
